SMILES strings stand for the structures. This is one part of the list. Inconclusive results are not listed. Active and inactive are the calls of the source. Calls come from the whole dose curve.

For the assay, the target named is Thyroid hormone receptor beta (Homo sapiens) (UniProt P10828). As to the kind of experiment: Protein Interaction Secondary Assay for Inhibitors of the Interaction of Thyroid Hormone Receptor and Steroid Receptor Coregulator 2, Alpha Screen. As to conditions: AlphaScreen TRb LBD-SRC2 peptide binding, luminescence. From the text: NIH Molecular Libraries Probe Production Network [MLPCN] NIH Chemical Genomics Center [NCGC] MLPCN Grant: DK058080 Assay Provider: R. Kip Guy, St. Jude Children's Research Hospital NCGC Assay Overview: Thyroid receptor (TR) regulates many homeostatic processes including basal metabolism, cardiovascular function, body weight, and lipid trafficking. TR modulators are potential therapeutics for obesity and hyperlipidemias but current thyroid analogs have undesirable side effects, particularly cardiac stimulation. To confirm that inhibitors specifically prevent the interaction of TR with the steroid receptor coregulator 2 (SRC2), an orthogonal TR-SRC2 interaction assay using Alpha Screen (PerkinElmer) was employed. […] Small molecule inhibitors that block the interaction of TR and SRC2 are detected by a decrease in chemiluminescence.
Sequence of Thyroid hormone receptor beta (Homo sapiens) (P10828 whole entry, looked up, the tested form may be a part): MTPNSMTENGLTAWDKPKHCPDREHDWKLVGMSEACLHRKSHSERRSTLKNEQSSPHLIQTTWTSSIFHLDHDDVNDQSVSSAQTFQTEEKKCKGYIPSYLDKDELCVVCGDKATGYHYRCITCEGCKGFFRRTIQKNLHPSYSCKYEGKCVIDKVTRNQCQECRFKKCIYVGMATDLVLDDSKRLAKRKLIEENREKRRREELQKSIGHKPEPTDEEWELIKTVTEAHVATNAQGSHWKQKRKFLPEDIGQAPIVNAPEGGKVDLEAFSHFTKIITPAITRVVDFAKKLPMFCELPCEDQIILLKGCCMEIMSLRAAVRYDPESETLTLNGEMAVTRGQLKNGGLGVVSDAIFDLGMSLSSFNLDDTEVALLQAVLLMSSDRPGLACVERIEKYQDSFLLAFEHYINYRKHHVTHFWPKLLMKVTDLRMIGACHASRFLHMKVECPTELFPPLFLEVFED
NCGC Assay Protocol Summary: Fifteen uL/well of 100 nM TRb and 100 nM SRC2-2-peg2-biotin in buffer (25 mM HEPES, 100 mM NaCl, 1 mM DTT, 0.1% BSA, 0.01% NP-40) was dispensed into white 384 well Optiplates (PerkinElmer). […] After 30 min incubation, 5 uL of streptavidin donor beads were added and after 90 min incubation, the plates were read by an Envision (Perkin Elmer) to detect luminescence of the donor and acceptor bead interaction (680 nm excitation and 520-620 nm emission).
On the technique in general: In Alpha technology, singlet oxygen from a donor bead excites a nearby acceptor bead.
For `O=C(COC(=O)c1cccc([N+](=O)[O-])c1)NC1C2CC3CC(C2)CC1C3` (stereo unspecified), the molecule was classed as inactive.
